SMILES strings stand for the structures. In all, about 52,000 compounds went through this assay and about 4,300 (8.3%) were called active. The sample holds actives, similar compounds and a random draw of the others, so the mix is not that of the screen. No stated cut-off is given here; in the data, active means survival mostly below about 52% (no sharp cut-off); inactive means mostly above about 56%.

In the test the test system is DeltatarO mutant. The test can be described thus: S. aureus survival, RN4220 and DeltatarO strains – OD600, teichoic acid synthesis inhibitors, primary screen (AID 463173). Conditions: S. aureus RN4220 wild type/DeltatarO growth, OD600, 18 h, active compounds read low, screened at 18.75 µg/mL (by protocol).
Take `CCn1cc(C(=O)NCCCOC)c(=O)c2cc(S(=O)(=O)N3CCc4ccccc4C3)ccc21`: the survival is 92% (inactive). To `Cc1ccc2oc(-c3ccc(Cl)c(NC(=O)Cc4ccccc4)c3)nc2c1` belongs 95% (inactive); to `COCCCNC(=O)c1[nH]c2ccccc2c1Sc1ccc(C)cc1`, 69% (inactive); to `Cc1ccc(CNC(=O)c2ccc3c(c2)nc2n3CCCC2)cc1`, 86% (inactive). Turning to `Cc1cc2c(cc3c(SCc4cccc(F)c4)nnc(C)n32)o1`, the survival is 68% (inactive). Under `Cc1ccc(S(=O)(=O)c2nc(-c3cccc(C)c3)oc2N2CCCCC2)cc1` stands 6% (active). To `CCN(CC)CCCNC(=O)c1c(C)oc2ncn(CC(C)C)c(=O)c12` belongs 70% (inactive); to `O=C(NC1CC(=O)N(c2ccccc2)C1)C(c1ccccc1)c1ccccc1` (stereo not given), 89% (inactive); to `CCc1ccc(NC(=O)C2CCN(c3nnc(-n4c(C)ccc4C)s3)CC2)cc1`, 79% (inactive). As to `Cc1ccc(CCNC(=O)c2ccc3[nH]c(C)c(C)c3c2)cc1`, the survival was 116% (inactive).

`CC(C)OCC(O)Cn1c2ccccc2c2ccccc21` (stereo not given): the survival was 80% (inactive). To `COc1cccc(NS(=O)(=O)c2ccc3[nH]cc(C(=O)NC(C)c4ccccc4)c(=O)c3c2)c1` (stereo not given) belongs 37% (active); to `Cc1cc(C)cc(NC(=O)C2CCN(c3nc4ccccc4nc3C(F)(F)F)CC2)c1`, 93% (inactive); to `Cc1ccc2c(CNCCc3ccco3)c(C(=O)O)n(Cc3ccc(F)cc3)c2c1`, 59% (inactive). As for `COc1ccccc1-c1ncnn1-c1sc2c(c1C#N)CCCCC2`, the survival is -2% (active). On to `CC1(C(=O)NC2CCCCC2)Cc2ccccc2C(=O)N1Cc1ccc(Cl)cc1` (stereo not given), for which the survival is 92% (inactive). As for `CC(=O)N1c2ccc(S(=O)(=O)N3CCCCCC3)cc2CC1C(=O)NCc1cccc(F)c1` (stereo not given), the survival is 65% (inactive).

As for `Cc1ccc(Sc2c(C)nn(C(C)(C)C)c2OC(=O)CC(C)C)cc1`, the survival is -9% (active).

In the case of `CCOC(=O)c1cccc(Nc2cc(-c3ccccc3)ncn2)c1`, the survival is 15% (active). To `COc1ccc(Cn2ccc3nc(C)c(C(=O)Nc4cccc(SC)c4)cc3c2=O)cc1` belongs 95% (inactive); to `O=C(Nc1ccccc1C(=O)OCc1cc(=O)n2ccsc2n1)c1ccc(Cl)cc1`, 76% (inactive).

`CC(=O)c1ccc(NC(=O)COc2ccccc2-c2nc(C)no2)cc1`: the survival is 95% (inactive). To `Cc1ccccc1OC(=O)c1nc(SCc2ccccc2F)ncc1Cl` belongs 107% (inactive); to `CCc1ccc(OCC(=O)Nc2ccc3oc(-c4ccc(OC)cc4)nc3c2)cc1`, 62% (inactive); to `CCCSc1nnc(NC(=O)Cc2coc3cc(C)ccc23)s1`, 85% (inactive).

For the compound `CCCN(CCC)CCCNC(=O)Cn1ncc2c3ccccc3n(Cc3ccc(F)cc3)c2c1=O`, the survival was 91% (inactive). Consider `CCOc1ccccc1CNC(=O)c1ccc2nc(CCc3ccccc3)oc2c1`, for which the survival was 83% (inactive).

In the case of `COc1cccc(N2CCN(c3ccc4nnc(CCC(=O)O)n4n3)CC2)c1`, the survival was 89% (inactive). Turning to `CCOC(=O)c1ccc(NC(=O)CC2C(=O)N(c3ccc(F)cc3)C(=O)N2Cc2cccnc2)cc1` (stereo not given), the survival is 95% (inactive). In the case of `CCc1c(C)sc2c1CCN(Cc1cccc(OC)c1)C2c1ccccc1` (stereo not given), the survival was 60% (inactive). To `Cc1ccc2cc3cc(C(=O)N4CCN(c5ccccc5)CC4)oc3nc2c1` belongs 61% (inactive); to `Cc1ccc(NS(=O)(=O)c2ccc(-c3cc(C)no3)cc2)c(Br)c1`, 75% (inactive); to `COc1ccc2cc(-c3nc(Cl)c4c5c(sc4n3)CC(C)CC5)c(=O)oc2c1` (stereo not given), 77% (active).

As to `CCN(CC)c1nc(-c2ccccc2Cl)c2cc(Br)ccc2n1`, the survival was 55% (inactive). In the case of `COc1cccc(C(=O)Nc2ccc(Cl)c(-c3nc4ccccc4[nH]3)c2)c1`, the survival was 68% (inactive). To `CC1=C(c2ccc(C(C)C)cc2)S(=O)(=O)N=C1N1CCC(C(=O)NCc2ccco2)CC1` belongs 79% (inactive); to `O=C(O)CCCNC1C=CS(=O)(=O)C1` (stereo not given), 91% (inactive); to `O=C(CSc1nc2nccnc2c(=O)n1CCc1c[nH]c2ccccc12)Nc1ccccc1`, 73% (inactive). Under `O=S(=O)(c1ccc(F)cc1)N(Cc1nc(-c2ccccc2)no1)C1CCCCC1` stands 45% (active). To `COc1ccccc1-c1cc(-c2ccc(O)cc2)nc(N)c1C#N` belongs 12% (active); to `CCCCOC(=O)c1ccc(NC(=O)/C(C#N)=C/c2ccc(-c3ccccc3)o2)cc1`, 32% (active); to `CCCCCOc1ccccc1Cn1c(=O)oc2ccc(C)cc21`, 5% (active). `Cc1cc(C)c(S(=O)(=O)N2CCN(Cc3ccc4c(c3)OCO4)CC2)cc1C`: the survival was 13% (active). Consider `COc1cc(Cl)c(C)cc1NC(=O)CCn1cnc2onc(-c3ccc(F)cc3)c2c1=O`, for which the survival was 77% (inactive). In the case of `COC(=O)c1cc2sccc2n1Cc1nc(-c2cccc(Br)c2)oc1C`, the survival was 70% (inactive). For `Cc1ccc(CSc2nc3ccsc3c(=O)n2CCC(C)C)cc1`, the survival was -5% (active). `Cc1cc(C)cc(NC(=O)CN2C(=O)c3ccccc3Sc3ccc(C(=O)N4CCOCC4)cc32)c1`: the survival was 89% (inactive).

On to `O=C(Nc1nnc(S(=O)(=O)N2CCCCCC2)s1)c1ccc(Br)cc1`, for which the survival was 60% (inactive).

As for `CCc1ccc(CNCc2c(C(=O)O)n(Cc3cccc(F)c3)c3cc(OC)ccc23)cc1`, the survival is 79% (inactive).

Consider `Cc1ccc(CNS(=O)(=O)c2ccc(-c3cnc(C4CC4)o3)cc2)cc1`, for which the survival was 76% (inactive). To `Cc1ccc2c(c1C)NC(=O)CC2c1ccc(Cl)cc1Cl` (stereo not given) belongs 4% (active); to `CCOc1ccc(C2CC(=O)c3c([nH]c(C(=O)OCCOc4ccccc4)c3C)C2)cc1` (stereo not given), 72% (inactive); to `Cc1cc(C)n(-c2nc3ccccc3nc2N2CCN(c3cccc(C)c3C)CC2)n1`, -6% (active). On to `CCN(CC)CCNC(=O)c1ccc2c(c1)sc1nc(-c3ccc(F)cc3)cn12`, for which the survival was 29% (active). To `O=C(/C=C/c1ccccc1)C1=C(O)C(=O)N(CCO)C1c1ccc2c(c1)OCO2` (stereo not given) belongs 79% (inactive); to `O=C(c1ccccc1Cl)n1cc(Cl)cn1`, 95% (inactive); to `O=C1OC(C(=O)Nc2ccc(Cl)c(C(F)(F)F)c2)Cc2ccccc21` (stereo not given), 55% (inactive). To `CCOc1ccccc1NC(=O)C1CCCN1S(=O)(=O)c1ccc2nc(-c3ccccc3)[nH]c2c1` (stereo not given) belongs 50% (inactive); to `COc1ccc(-c2nc3nc(C)cc(N4CCN(c5cccc(C(F)(F)F)c5)CC4)n3n2)cc1`, 45% (inactive); to `Cc1ccc(Cc2c(C)nc3nc(SCC(=O)NC4CCC(C)CC4)nn3c2C)cc1` (stereo not given), 131% (inactive).

In the case of `Cc1ccc(CN2C(=O)C(O)(c3c(C)[nH]c4ccccc34)c3ccccc32)cc1` (stereo not given), the survival is 101% (inactive). Under `CCOC(=O)c1cnc2ccc(OCC)cc2c1Nc1ccc(OCc2ccccc2Cl)cc1` stands 9% (active); under `Cn1c(=O)cc(SCC(=O)NCCc2ccc(Cl)cc2)c2cc(Cl)ccc21`, 75% (inactive); under `CCSc1nc2c([nH]c3ccccc32)c(=O)n1CC`, 68% (inactive).

Turning to `COc1ccc(NCc2cccn2-c2nnc(N3CCC(C)CC3)s2)c(OC)c1`, the survival is 73% (inactive).

As for `COc1ccc(Cl)cc1NC(=O)c1c(C(=O)Nc2cccc(C)c2C)sc2nc(C)cc(=O)n12`, the survival is 74% (inactive). Under `COc1ccc(Br)c(C(=O)Nc2cc3c(cc2N2CCOCC2)n(C)c(=O)n3C)c1` stands 82% (inactive). To `Cc1cc(C)cc(NC(=O)CN(c2cc(C(F)(F)F)ccc2Cl)S(=O)(=O)c2ccccc2)c1` belongs 79% (inactive); to `CCOc1ccccc1NC(=O)c1cccc2c1C(=O)N(C1CCCCC1)C2`, 92% (inactive); to `Cc1ccc2sc(N(CCCN(C)C)C(=O)c3ccco3)nc2c1C`, 128% (inactive).

In the case of `Cc1cccc(C(=O)Nc2nnc(S(=O)(=O)N3CCCc4ccccc43)s2)c1`, the survival was 17% (active). Under `O=S(=O)(Nc1ccc(Cl)cc1)c1ccc(NS(=O)(=O)c2ccc3c(c2)OCCO3)cc1` stands 38% (active); under `O=C(NCc1ccc(F)cc1)c1ccc2c(O)c(S(=O)(=O)c3ccccc3)c(=O)[nH]c2c1`, 66% (inactive). Under `CCOC(=O)c1nc(Nc2ccc(C(=O)OCC(C)C)cc2)c2ccccc2n1` stands 61% (inactive); under `CCOC(=O)c1c(NC(=O)Cn2nnc3ccccc32)sc2c1CCC(C)C2` (stereo not given), 64% (inactive); under `CC1(C(=O)C[n+]2cccc(C(N)=O)c2)CCC(=O)O1` (stereo not given), 92% (inactive). Under `CC1CCC(NC(=O)C2(C)Cc3ccccc3C(=O)N2Cc2ccccc2Cl)CC1` (stereo not given) stands 48% (inactive); under `CCOC(=O)N1CCC(NC(=O)c2cnn(-c3ccc(OC)cc3)c2C2CCN(C(=O)OC(C)(C)C)CC2)CC1`, 84% (inactive); under `Cc1ccc(-n2ncc3c(NCCCN(C)C)ncnc32)cc1Cl`, 95% (inactive).

For the compound `c1ccc(-n2nc3ccc4nonc4c3n2)cc1`, the survival was 86% (inactive). Turning to `Cc1ccc(NC(=O)c2oc3ccc(S(=O)(=O)N(C)C4CCCCC4)cc3c2C)c(C)c1`, the survival was 73% (inactive). To `O=C(c1ccc2c(c1)C(=O)N(CCCO)C2=O)c1ccc2c(c1)C(=O)N(CCCO)C2=O` belongs 70% (inactive); to `CCSc1nc2n(n1)C(c1ccc(C(=O)O)cc1)C(C(=O)Nc1ccccc1C)=C(C)N2` (stereo not given), 84% (inactive); to `O=C1CC(N2CCCC2)C(=O)N1c1ccccc1` (stereo not given), 96% (inactive).

For the compound `Cn1c(=O)c2c(c3ccccc31)OC(=O)CC2c1ccc(C(F)(F)F)cc1` (stereo not given), the survival is 61% (inactive). Under `CCCOc1cccc(C(=O)NCc2cccnc2)c1` stands 81% (inactive).

Turning to `COc1ccc(Br)c2c1-c1nc(NC(=O)c3ccccc3F)sc1C2`, the survival is 69% (inactive). To `CN(C)c1ccc(/C=N/c2nc3ccccc3o2)cc1` belongs 85% (inactive); to `COc1cccc(CNC(=O)CCCn2ncn3c(cc4occc43)c2=O)c1OC`, 119% (inactive). Consider `COc1ccccc1CNC(=O)CSc1nc(=O)[nH]c2c1CCC2`, for which the survival was 78% (inactive).

As to `CCc1cc(C(=O)NC(C)c2ccccc2)no1` (stereo not given), the survival is 60% (inactive). `Cn1c(=O)n(C)c2cc(NS(=O)(=O)c3ccc(F)cc3)c(NCc3ccccc3)cc21`: the survival was 68% (inactive). To `CCOc1ccccc1C(=O)N1CC(=O)Nc2ccc(Cl)cc2C1c1ccccc1` (stereo not given) belongs 73% (inactive); to `COc1cccc(C(=O)Nc2ccc3oc(-c4cccc5c(Br)cccc45)nc3c2)c1`, 59% (inactive); to `CS(=O)(=O)N1CCC(c2nc3c(nnn3Cc3ccc(F)cc3)c(=O)[nH]2)CC1`, 102% (inactive).

Source of the values: PubChem BioAssay AID463173 (ICCB-Longwood Screening Facility, Harvard Medical School, 2010).
